Test results as given in the supplement of paper PMC3334620.
Whole data set: some 33,000 sequences, median “E-score (-0.5 to 0.5)” near -0.0014, cut for the highest 2% near 0.25. Only a selection was taken, and the highest values are over-represented in it overall.

What follows are sequences tested against T1, Cad1 (UniProt P24813) (assay: PBM E-score (8-mer binding enrichment) (E-score (-0.5 to 0.5)); higher = stronger / more preferred TF binding). Settings: protein concentration: 100 nM; construct: GST-full length.
T1 sequence: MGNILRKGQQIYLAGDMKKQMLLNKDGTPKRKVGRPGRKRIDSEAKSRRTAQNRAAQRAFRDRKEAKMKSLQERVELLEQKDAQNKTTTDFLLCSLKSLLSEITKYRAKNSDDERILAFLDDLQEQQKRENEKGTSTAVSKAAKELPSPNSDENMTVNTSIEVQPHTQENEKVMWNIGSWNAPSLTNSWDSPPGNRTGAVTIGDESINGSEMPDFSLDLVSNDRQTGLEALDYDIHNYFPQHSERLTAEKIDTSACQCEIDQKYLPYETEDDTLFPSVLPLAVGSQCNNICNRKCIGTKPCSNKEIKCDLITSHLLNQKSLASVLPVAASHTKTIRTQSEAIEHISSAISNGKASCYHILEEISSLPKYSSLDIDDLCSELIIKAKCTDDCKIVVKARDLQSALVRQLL
Summary of the method: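 For each ungapped eight-base word taken together with its reverse complement, the Universal PBM Analysis Suite assigned an E-score. Binding data came from GST-tagged yeast transcription factors, applied at about 100-200 nM, on universal all-10-mer Agilent arrays made double-stranded by primer extension. Fluorescent anti-GST marked bound protein, and scans were normalised with masliner.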

Sequence | PBM E-score
CCACTATC | -0.0188
CGCGTACA | -0.008
ACTCTCGA | 0.141
AGAGCCAG | -0.239
CATCGCTC | -0.187
AATCTAGC | 0.08
GTCTACAC | 0.0321
AAAATTGT | 0.167
ATTTAGGA | 0.0482
GCGAAATA | -0.0552
ACGCATTG | -0.0523
GAATTATA | 0.19
ACAGACCC | -0.211
GATTCCTA | 0.0143
CCCGCGCG | 0.298
GGCAACCC | -0.174
GAGGCTTA | -0.0175
ATTTGTAA | 0.411
ATGGGACC | -0.00547
ATTAAAAC | 0.108
ATGAGCCA | 0.107
ACAAATGC | 0.255
ACATAACT | 0.0912
CAAACTAC | -0.0121
GTAAGCTA | 0.298

Sequence | PBM E-score
ATAAGAAT | 0.284
CATTAATA | 0.297
ATCATAAT | 0.144
CCGAAGAG | -0.0285
ACACGCGG | 0.0311
AGGTCCCG | -0.0309
CGCATATC | 0.318
ATTATCGG | 0.0117
GCGAACAA | 0.275
CCAAAAAC | 0.116
ACACCTGC | 0.0761
ATTTTATA | 0.221
TTTATAAA | 0.261
ACAGCTGA | -0.0375
AATAAAAA | 0.264
AATCGATG | 0.271
CCCTACAA | -0.14
AACGCTTC | -0.0949
GTACATAA | 0.0232
CCTCGCGA | 0.121
AATCGTGC | 0.276
AATCCGGG | -0.0636
ATCGTAGC | 0.0921
CTTATTCA | 0.17
ATAGCTAA | 0.0748

Sequence | PBM E-score
AAATATTC | 0.249
ATGGTCTC | 0.102
GAATTAAA | -0.0332
CTAAGCAC | 0.294
ACCCGCAC | 0.0284
AACTAGCC | -0.0573
TCTTATCA | 0.267
AACCTGCC | -0.164
TCATATCA | 0.0259
TCCAAGAA | -0.0134
ATTACCAA | 0.292
AGACGCCT | -0.1
CTCGATTC | 0.0642
ATATTAAA | 0.385
CGTACACG | 0.0454
GATATACA | 0.0899
GCATCGAC | -0.0789
AGAGTATC | -0.0123
AATCGCGT | 0.107
CACCTAGA | -0.156
GCATAAGC | 0.254
GGGCATTA | -0.152
AATATCAA | 0.138
CAACCAAA | 0.0894
AATGTAAC | 0.0359

Sequence | PBM E-score
GTTGGAAA | -0.0664
TTGCACAA | 0.0972
ATTTGTAG | 0.0654
ATAGTGTA | 0.0723
AATATGTC | 0.17
CAGGATCA | -0.0245
CATGACAA | 0.165
CGACCTAG | 0.0727
AATAATAG | 0.077
GCTGACAC | 0.247
CTAATCGA | 0.315
CATAGAGC | -0.22
TGCAGAAA | 0.114
ATAATCAT | 0.252
AGTAGATA | 0.282
GGTCGCTA | -0.112
CGAGCGTA | 0.0172
TAGTAAGA | 0.265
CGATACAA | 0.0958
AGTCGGCG | 0.0599
GGTAGTAA | -0.0434
CCCTAACC | -0.157
GCAATACA | 0.291
CCAACGCA | 0.0411
ATAAGCGG | 0.0934

Sequence | PBM E-score
AGGACCCA | -0.22
GTCTACGA | -0.0725
AGTGTCTG | 0.15
GTATCATA | 0.288
CGATTGTC | 0.174
ACGCTTTA | 0.0919
ACCCTCTA | -0.192
TTAGCTAA | 0.298
ATAAATAA | 0.239
TGCGAAAA | 0.266
ATATATCC | 0.297
TCATGACA | 0.301
CAGCGGCA | -0.0412
ACCCGGAC | -0.179
ATACTAAA | 0.231
ATGCCCGA | -0.0531
AAGCACAC | -0.0239
ACGTTGGG | 0.0171
AGGTAAAG | 0.267
TAACTGAA | -0.0483
AATAATTG | 0.0365
GGCTGTAC | -0.0764
CAGGGCTC | -0.158
GCGCACCA | 0.134
GGTTAGTA | 0.219

Sequence | PBM E-score
CTTAATCA | 0.141
CTCAACGA | -0.0873
GTGTCAAA | 0.163
GTGACTTA | 0.1
AAAATTAT | 0.285
AGAATGAT | 0.0516
CGAAGAGA | 0.106
TGATTAAA | 0.123
ACAACCAC | 0.056
ATAATCGA | 0.146
AACTCCGT | 0.0805
AGGTGCAA | -0.0504
ATATTAAC | 0.224
AGTAATCC | 0.229
AGAATCGA | 0.0389
CAGACAAC | 0.0003
CATTACAA | 0.277
AGAGCCGG | -0.167
ATGACATC | 0.232
AAAAATTG | -0.134
GGAACTAC | -0.0515
AATTAGGG | -0.172
GTGGGTGA | 0.0388
CCACGTGC | 0.00023
AAGCGCGG | -0.0419

Sequence | PBM E-score
ACATGGAT | 0.0578
AACGGAAG | 0.114
ACGTAAGT | -0.102
CCCGCCTA | 0.0947
AAGATAGA | 0.0137
CTATTAGA | -0.057
ATTATTCC | 0.131
ACCAAGGC | -0.0921
AGAGCTTC | -0.181
GATACACA | 0.0908
AAAGTTCT | 0.0926
ACAAGCGG | 0.0904
GGCCTTGA | 0.0013
CAAATATC | 0.261
CAAGCGCC | -0.119
CTCGTAAA | 0.0173
GCTCAGCC | -0.143
CCTGATTA | 0.31
ATATTACG | 0.24
AAATTACC | 0.081
ACGGATAT | 0.254
CCTCGAAC | -0.0906
TTAAGCAA | -0.0269
